In test [1] the test system is DLD1. As to the kind of experiment: cell viability (CellTiter-Glo) relative to plate median (fraction of plate median); higher = more viable cells. Conditions: 10 µM, treatment time 24 h. In outline:
(§1)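 Colorectal cancer cell lines stably transduced with lentiviral TCF/Wnt firefly luciferase reporters (7TFP or TCF4/Wnt) were seeded in 384-well plates. 24 h later they received kinase inhibitor library compounds at a final 10 µM for 24 h. Parallel plates were read for firefly luciferase or CellTiterGlo luminescence on a Tecan F500 reader. Each well's signal was normalised to the plate median (webcellHTS2, additive, no log transformation), and the mean of two independent replicates is reported.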
For orientation: In ATP-based viability assays light output follows the ATP content of the culture.

The subject of test [2] is HCT116. The description is as above. Particulars: 10 µM; treatment time 24 h; reporter: TCF4/Wnt. In outline:
as §1

In test [3] the test system is SW480. Described as above. Particulars: 10 µM; treatment time 24 h; reporter: 7TFP. In outline:
as §1

The subject of test [4] is DLD1. As to the kind of experiment: TCF/Wnt firefly luciferase reporter signal relative to plate median (fraction of plate median); higher = higher Wnt reporter signal. Conditions: 10 µM, treatment time 24 h. In outline:
as §1
(In general: In a reporter assay the amount or activity of a reporter protein is the signal.)

Test [5] relates to HCT116. The test is described as above. Conditions: 10 µM; treatment time 24 h; reporter: TCF4/Wnt. The essentials: as §1
Test [6] deals with SW480. Described as above. Particulars: 10 µM; treatment time 24 h; reporter: 7TFP. The essentials: as §1
Test [7] relates to DLD1. As to the kind of experiment: cell viability (CellTiter-Glo) relative to plate median (fraction of plate median); higher = more viable cells. Particulars: 5 µM; treatment time 24 h; reporter: 7TFP. The essentials:
(§2)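 Colorectal cancer lines with stably integrated lentiviral TCF/Wnt firefly luciferase reporters received library compounds at a final 5 µM, 24 h after seeding into 384-well plates, for a 24 h exposure. Reported figures are plate-median-normalised firefly luciferase or CellTiterGlo luminescence per well. They average two independent replicates.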

Test [8] has as its system HCT116. The description is as above. Conditions: 5 µM; treatment time 24 h; reporter: TCF4/Wnt. The essentials: as §2
The subject of test [9] is SW480. The description is as above. Conditions: 5 µM; treatment time 24 h; reporter: 7TFP. The essentials: as §2
Test [10] concerns DLD1. As to the kind of experiment: TCF/Wnt firefly luciferase reporter signal relative to plate median (fraction of plate median); higher = higher Wnt reporter signal. Particulars: 5 µM; treatment time 24 h; reporter: 7TFP. In outline: as §2
Test [11] concerns SW480. The test is described as above. Conditions: 5 µM; treatment time 24 h; reporter: 7TFP. The essentials: as §2

± gives the standard deviation of the averaged measurements.

In the case of `Cn1cc(C2=C(c3cn(C4CCN(Cc5ccccn5)CC4)c4ccccc34)C(=O)NC2=O)c2ccccc21`, the cell viability worked out at 0.854 ± 0.016 in the test with DLD1 [1] (reporter: 7TFP), 0.931 ± 0.059 in the test with DLD1 [1] (reporter: TCF4/Wnt), 1.08 ± 0.071 in the test with HCT116 [2] and 0.931 ± 0.081 with SW480 [3]. Besides, the “TCF/Wnt firefly luciferase reporter signal” value in the test on DLD1 [4] (reporter: 7TFP) turned out to be 1.98 ± 0.86; with DLD1 [4] (reporter: TCF4/Wnt), 1.38 ± 0.18; in the test with HCT116 [5], 2.9 ± 0.54; in the test on SW480 [6], 1.45 ± 0.17.

As to `NCC(CC(=O)O)c1ccc(Cl)cc1` (centres undefined), the cell viability in the test with DLD1 [7] amounted to 0.998 ± 0.088; in the test on HCT116 [8] it was 0.9975 ± 0.0035; in the test with SW480 [9] it was 1.03 ± 0.028. Further, the “TCF/Wnt firefly luciferase reporter signal” value came out at 0.897 ± 0.1 in the test with DLD1 [10] and 1.02 ± 0.12 with SW480 [11].

On to `CC[C@@H](C)C(=O)O[C@H]1[C@H](O)[C@H]2[C@@H](CN3C[C@@H](C)CC[C@H]3[C@@]2(C)O)[C@@H]2C[C@]34O[C@]5(O)[C@@H](OC(=O)[C@](C)(O)[C@@H](C)O)CC[C@@]3(C)[C@@H]5[C@@H](OC(C)=O)[C@@H](OC(C)=O)[C@H]4[C@@]21O` (stereo in doubt), for which the cell viability in the test with DLD1 [7] was 1.03 ± 0.035; with HCT116 [8], 1.17 ± 0.085; in the test on SW480 [9], 1.08 ± 0.028. Also, the “TCF/Wnt firefly luciferase reporter signal” value with DLD1 [10] worked out at 1.18 ± 0.092; in the test with SW480 [11] it was 1.08 ± 0.071.

On to `CC(C)c1ccc2c(c1O)CC[C@H]1C3=C(CC[C@]21C)C(=O)OC3`, for which the figures for the cell viability with DLD1 [7], in the test with HCT116 [8] and in the test on SW480 [9] were 1.1 ± 0.042, 1.1 ± 0.099 and 1.09, respectively. The entries for the “TCF/Wnt firefly luciferase reporter signal” value in the test with DLD1 [10] and in the test on SW480 [11] were 1.04 ± 0.19 and 1.06, respectively.

On to `N=C(NCCC[C@H](N)C(=O)O)N[N+](=O)[O-]`, for which the figures for the cell viability in the test with DLD1 [7], in the test on HCT116 [8] and with SW480 [9] were 0.944 ± 0.14, 0.966 ± 0.047 and 0.9515 ± 0.0064, respectively. The “TCF/Wnt firefly luciferase reporter signal” value in the test on DLD1 [10] was 1.07 ± 0.05; with SW480 [11], 0.947 ± 0.09.

Regarding `COC1=C[C@]23CCCN2CCc2cc4c(cc2[C@@H]3[C@@H]1O)OCO4`, the cell viability was determined as 0.98 ± 0.14 in the test on DLD1 [7], 1.01 ± 0.035 in the test with HCT116 [8] and 1.01 ± 0.021 with SW480 [9]. The “TCF/Wnt firefly luciferase reporter signal” value is 0.997 ± 0.32 in the test with DLD1 [10] and 0.953 ± 0.067 in the test on SW480 [11].

On to `Cc1ccccc1-n1c(Cn2ncc3c(N)ncnc32)nc2cccc(C)c2c1=O`, for which the cell viability was 1.07 ± 0.028 with DLD1 [1] (reporter: 7TFP), 1.03 in the test on DLD1 [1] (reporter: TCF4/Wnt), 1.22 ± 0.21 with HCT116 [2] and 1 ± 0.036 in the test on SW480 [3]. Further, the “TCF/Wnt firefly luciferase reporter signal” value in the test on DLD1 [4] (reporter: 7TFP) is 1.11 ± 0.13; in the test on DLD1 [4] (reporter: TCF4/Wnt), 0.77 ± 0.022; in the test with HCT116 [5], 0.604 ± 0.42; in the test with SW480 [6] it was 0.879 ± 0.2.

In the case of `CNc1ccccc1C(=O)O`, the cell viability was 0.923 ± 0.12 in the test with DLD1 [7], 0.85 ± 0.12 in the test on HCT116 [8] and 1.004 ± 0.0085 in the test with SW480 [9]. The “TCF/Wnt firefly luciferase reporter signal” value in the test with DLD1 [10] came out at 0.931 ± 0.088; in the test on SW480 [11], 1.1 ± 0.078.

`Cc1[nH]c2ccccc2c1CN(C)C`: the cell viability with DLD1 [7] was determined as 1.05 ± 0.014; in the test with HCT116 [8], 1.18 ± 0.11; in the test with SW480 [9], 1.085 ± 0.0071. Also, the results for the “TCF/Wnt firefly luciferase reporter signal” value with DLD1 [10] and with SW480 [11] were 1.07 ± 0.11 and 1.07 ± 0.057, respectively.

Regarding `CCNc1nc(Cl)nc(NCC)n1`, the cell viability in the test with DLD1 [7] was found to be 0.955 ± 0.028; in the test on HCT116 [8], 1.065 ± 0.0071; in the test on SW480 [9] it was 1.02 ± 0.03. The figures for the “TCF/Wnt firefly luciferase reporter signal” value with DLD1 [10] and in the test on SW480 [11] were 0.9375 ± 0.005 and 0.886 ± 0.034, respectively.

Regarding `CC(C)(C)c1cc(C=C(C#N)C#N)cc(Br)c1O`, the cell viability in the test with DLD1 [1] (reporter: 7TFP) came out at 0.79 ± 0.03; with DLD1 [1] (reporter: TCF4/Wnt), 0.804 ± 0.18; in the test on HCT116 [2], 0.966 ± 0.16; in the test on SW480 [3], 0.91 ± 0.035. Besides, the “TCF/Wnt firefly luciferase reporter signal” value with DLD1 [4] (reporter: 7TFP) stood at 1.2 ± 0.092; with DLD1 [4] (reporter: TCF4/Wnt), 1.07 ± 0.18; in the test on HCT116 [5], 1.38 ± 0.25; in the test on SW480 [6], 1.3 ± 0.11.

Regarding `C[C@@H]1CC[C@H]2[C@@H](C)C(=O)O[C@@H]3O[C@@]4(C)CC[C@@H]1[C@]32OO4`, the results for the cell viability in the test with DLD1 [7], with HCT116 [8] and in the test with SW480 [9] were 1.04, 1.09 ± 0.14 and 1.145 ± 0.0071, respectively. Also, the figures for the “TCF/Wnt firefly luciferase reporter signal” value in the test on DLD1 [10] and in the test with SW480 [11] were 1 ± 0.023 and 0.984 ± 0.066, respectively.

For the molecule `CC(C)=CC1C(C(=O)OCc2cccc(Oc3ccccc3)c2)C1(C)C` (centres undefined), the cell viability turned out to be 0.971 ± 0.02 in the test on DLD1 [7], 1.02 ± 0.037 with HCT116 [8] and 0.985 ± 0.035 in the test on SW480 [9]. Also, the “TCF/Wnt firefly luciferase reporter signal” value in the test on DLD1 [10] was 0.988 ± 0.1; in the test on SW480 [11] it was 0.979 ± 0.0042.

The values are drawn from the supplement of paper PMC6522484.
